# Experiments:
# [1] = system: Schistosoma mansoni schistosomula (LE); test: XTT viability relative to DMSO control; higher = more viable (less active); conditions: 72 h; 10 µM
# Description: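 XTT/PMS was then added for a further 24 h (72 h total) and A450 was read. % viability = (sample - heat-killed control)/(DMSO control - heat-killed control) x 100, from duplicate wells in two independent experiments.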
# [2] = system: Schistosoma mansoni schistosomula (NMRI); test: phenotypic severity score (0-4); higher = more antischistosomal effect, active = 2 or more; conditions: 10 µM
# [3] = system: Schistosoma mansoni schistosomula (Liberian); test: drug effect (1 - score/DMSO control score) (fraction); higher = more antischistosomal effect, active = 0.5 or more; extreme values may be limits of the assay; conditions: 10 µM
# In short: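 Drug effect was calculated by comparing the mean score of the test wells with the mean score of the DMSO wells, and any negative value was set to zero. Duplicate wells of 50 Liberian-strain S. mansoni schistosomula, mechanically transformed from cercariae and pre-incubated at least 12 h, received 10 µM compound in Medium 199 with 5% FCS at 37 °C, 5% CO2, with 0.1% DMSO in the comparison wells. Visual scoring at 10× took place at 24, 48 and 72 h on a quarter-point scale from 3 (normal) to 0 (dead), and a plate counted only if its DMSO wells averaged at least 2.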
# 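For phenotypic severity score (0-4) in this document: visual microscopic scoring of shape, motility and density changes versus 0.5% DMSO solvent controls, one point per descriptor, degeneracy or death scored 4, mean of duplicate wells.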
Structure (SMILES),XTT viability [1] [%],phenotypic severity score ([2]; 24 h),phenotypic severity score ([2]; 48 h),phenotypic severity score ([2]; 72 h),drug effect ([3]; 24 h),drug effect ([3]; 48 h),drug effect ([3]; 72 h)
CCCn1nnc(NC(=O)COc2ccc(C3CCCCC3)cc2)n1,89.6,0 (inactive),0 (inactive),0 (inactive),0.136 (inactive),0.2 (inactive),0.182 (inactive)
COc1cc(NC(C)CCCN)c2ncccc2c1 (stereo not drawn),77.4,0 (inactive),0 (inactive),0 (inactive),< 0 (inactive),0.135 (inactive),0.333 (inactive)
Cc1ccccc1C(=O)N1N=C(Nc2ccccc2)SC1(C)C,88.7,1 (inactive),2 (active),0 (inactive),0.0455 (inactive),0.1 (inactive),0.158 (inactive)
CCc1nc2ccc(C(=O)NCc3ccc4c(c3)OCO4)cn2c1N(C)Cc1cccs1,140,0 (inactive),0 (inactive),0 (inactive),< 0 (inactive),0.1 (inactive),0.167 (inactive)
CCOC(=O)c1c(NC(=O)c2c(F)c(F)c(F)c(F)c2F)sc(C(N)=O)c1C,-3.42,4 (active),4 (active),4 (active),1 (active),1 (active),1 (active)
Cc1nn(C(=O)Nc2cccc(C(F)(F)F)c2)c(C)c1Sc1ncccn1,137,0 (inactive),0 (inactive),0 (inactive),0.15 (inactive),0.167 (inactive),0.312 (inactive)
COc1ccc(-c2nn(C(C)C)c3ncnc(N)c23)cc1OC,95.2,0 (inactive),0 (inactive),0 (inactive),0.05 (inactive),0.0556 (inactive),0.0556 (inactive)
CCCCOC(=O)Nc1cc2nc(C3CCCCC3)[nH]c2cc1N1CCCC1,132,3 (active),4 (active),4 (active),0.15 (inactive),0.389 (inactive),0.562 (active)
COc1cc(OC)cc(C(=O)NCC2Cc3cc(Cl)cc(-c4ccncc4)c3O2)c1 (stereo not drawn),153,0 (inactive),0 (inactive),0 (inactive),0.1 (inactive),0.189 (inactive),0.152 (inactive)
Cc1cc(NCCc2ccccc2)nc(NC(=N)Nc2ccc(Cl)cc2)n1,8.5,4 (active),4 (active),4 (active),1 (active),1 (active),1 (active)
O=C(COc1cccc(F)c1)Nc1nc(-c2ccccn2)cs1,68.1,0 (inactive),0 (inactive),0 (inactive),0.0909 (inactive),0.1 (inactive),0.127 (inactive)
COc1ccccc1CNC(=O)c1cc(C2CC2)nc2c1cnn2C(C)C,38.4,0 (inactive),0 (inactive),0 (inactive),0.2 (inactive),0.459 (inactive),0.667 (active)
CC(C)(C)OC(=O)N1CCN(c2cc(-c3ccc(Oc4ccccc4)cc3)n[nH]2)CC1,66.1,0 (inactive),0 (inactive),0 (inactive),0.0526 (inactive),0.167 (inactive),0.25 (inactive)
Cc1cccc(NC(=O)c2cc(S(=O)(=O)N(C)c3ccc(F)cc3)ccc2Cl)n1,81,0 (inactive),0 (inactive),0 (inactive),0.05 (inactive),0.135 (inactive),0.222 (inactive)
COc1cccc(-n2nnnc2S(C)(=O)=O)c1,-0.214,4 (active),4 (active),4 (active),1 (active),1 (active),1 (active)
NCC(c1cccs1)S(=O)(=O)c1ccccc1 (stereo not drawn),45.2,1 (inactive),1 (inactive),2 (active),0.15 (inactive),0.05 (inactive),0.0556 (inactive)
O=C(NC1CCN(c2ccnc3ccccc23)C1)c1cccc(C(F)(F)F)c1 (stereo not drawn),103,0 (inactive),0 (inactive),0 (inactive),0.135 (inactive),0.556 (active),0.938 (active)
COC(=O)Nc1nc2cc(C(=O)c3ccccc3)ccc2[nH]1,71.1,0 (inactive),0 (inactive),0 (inactive),0.15 (inactive),0.189 (inactive),0.278 (inactive)
CC(=O)N1CCc2cc3nc(C)cc(C)c3cc21,112,0 (inactive),0 (inactive),0 (inactive),0.2 (inactive),0.111 (inactive),0.0625 (inactive)
CC(C)(C)c1cc(C(=O)N2CCN(c3nccnc3C#N)CC2)n(Cc2ccccc2)n1,120,0 (inactive),0 (inactive),1 (inactive),< 0 (inactive),0.027 (inactive),0.0303 (inactive)
Clc1ccc(-n2cc(COc3ccnc4ccccc34)nn2)cc1,103,0 (inactive),0 (inactive),0 (inactive),0.105 (inactive),0.389 (inactive),0.312 (inactive)
CNc1nnc(Sc2cnn(-c3ccccc3)c(=O)c2Cl)s1,-5.83,4 (active),4 (active),4 (active),1 (active),1 (active),1 (active)

Structure (SMILES),XTT viability [1] [%],phenotypic severity score ([2]; 24 h),phenotypic severity score ([2]; 48 h),phenotypic severity score ([2]; 72 h),drug effect ([3]; 24 h),drug effect ([3]; 48 h),drug effect ([3]; 72 h)
CS(=O)(=O)c1cccc(-c2cnc3[nH]cc(-c4ccc(CCC(=O)O)cc4)c3c2)c1,86.9,0 (inactive),0 (inactive),0 (inactive),0.227 (inactive),0.6 (active),0.455 (inactive)
COc1cc(C2=NCCN2)ccc1-c1cn(-c2cccc(C3=NCCN3)c2)nn1,72.8,1 (inactive),0 (inactive),0 (inactive),0.25 (inactive),0.297 (inactive),0.394 (inactive)
c1ccc2c(c1)CN(CC1CC1)CC1(CCN(Cc3c[nH]c4cnccc34)CC1)O2,58,0 (inactive),0 (inactive),0 (inactive),< 0 (inactive),0.1 (inactive),0.211 (inactive)
CC1=Nc2ccc(Cl)cc2C(c2ccccc2)N1CCNC(=O)CN(C)C (stereo not drawn),113,0 (inactive),0 (inactive),0 (inactive),0.35 (inactive),0.333 (inactive),0.375 (inactive)
c1cc(C2=NCCN2)cc(-c2cc(-c3ccc(C4=NCCN4)cc3)no2)c1,115,0 (inactive),0 (inactive),0 (inactive),0.1 (inactive),0.111 (inactive),0.125 (inactive)
Cc1cc(Cl)c(S(=O)(=O)N2CCCC2)cc1OCC(=O)NC1CCCCC1,111,0 (inactive),0 (inactive),0 (inactive),0.1 (inactive),0.189 (inactive),0.212 (inactive)
O=C(NCCN1CCCC1)c1cc(NCCCCN2CCC(F)(F)CC2)nc2ccc(Cl)cc12,86.9,2 (active),4 (active),4 (active),0.3 (inactive),0.389 (inactive),0.562 (active)
CC(C)(C)n1nc(-c2ccccc2)c2c(N)ncnc21,106,1 (inactive),0 (inactive),0 (inactive),0.182 (inactive),0.2 (inactive),0.127 (inactive)
N#Cc1nc(-c2ccccc2F)oc1NCCc1ccccc1,94,0 (inactive),0 (inactive),0 (inactive),0.2 (inactive),0.111 (inactive),0.125 (inactive)
O=[N+]([O-])c1cn2c(n1)OC[C@@H](OCc1ccc(OC(F)(F)F)cc1)C2,158,0 (inactive),0 (inactive),0 (inactive),0.2 (inactive),0.167 (inactive),0.312 (inactive)
Cn1ncc2c(N3CCOCC3)nc(NCCc3c[nH]c4ccccc34)nc21,71.8,4 (active),4 (active),4 (active),0.45 (inactive),0.676 (active),0.944 (active)
Cc1cc(C)n2nc(C(=O)Nc3cc(C(F)(F)F)ccc3N3CCOCC3)nc2n1,73.3,0 (inactive),0 (inactive),0 (inactive),0.05 (inactive),0.135 (inactive),0.222 (inactive)
NC(CC(=O)c1ccc(Cl)cc1Cl)C(Cl)(Cl)Cl (stereo not drawn),69.2,0 (inactive),0 (inactive),0 (inactive),0.0455 (inactive),0.1 (inactive),0.158 (inactive)
C[C@H](c1ccc2c(c1)CCCC2)N(C)c1ncc2c(N)nc(N)nc2n1,39.1,0 (inactive),0 (inactive),0 (inactive),0.2 (inactive),0.278 (inactive),0.438 (inactive)
CC(=O)N1CCN(c2ccc(Oc3ccc(Cl)cc3O)cc2)CC1,89.7,0 (inactive),0 (inactive),0 (inactive),0.1 (inactive),0.027 (inactive),0.0303 (inactive)
O=C(C1CCN(c2nnnn2-c2ccccc2)CC1)N1CCc2ccccc2C1,117,0 (inactive),0 (inactive),0 (inactive),0.135 (inactive),0.111 (inactive),0.25 (inactive)
COc1cc(C2=NCCN2)ccc1-n1cc(-c2cccc(C3=NCCN3)c2)nn1,77.2,1 (inactive),0 (inactive),0 (inactive),0.243 (inactive),0.278 (inactive),0.5 (active)
Cc1ccc2[nH]c(C3CCCNC3)c(-c3ccncc3)c2c1 (stereo not drawn),75.2,0 (inactive),0 (inactive),0 (inactive),< 0 (inactive),< 0 (inactive),0.111 (inactive)
Cc1cc(NCC(C)C)c2n[nH]c(-c3ccccc3)c2n1,92.7,0 (inactive),0 (inactive),0 (inactive),0.105 (inactive),0.111 (inactive),0.0625 (inactive)
Cc1nnc(NC(=O)c2cn(-c3ccccc3)nc2-c2ccccc2C)o1,56.8,1 (inactive),1 (inactive),1 (inactive),< 0 (inactive),0.0811 (inactive),0.111 (inactive)
O=C(Cn1ccnc1[N+](=O)[O-])NCc1ccccc1,89.2,0 (inactive),0 (inactive),0 (inactive),0.15 (inactive),0.243 (inactive),0.222 (inactive)
CS(=O)(=O)Cc1nc2ccccc2oc1=O,355,0 (inactive),0 (inactive),0 (inactive),0.182 (inactive),0.45 (inactive),0.455 (inactive)
